This is a sample that favours compounds with a hit; in the whole collection about 5.4% have one here.
Calb FLC: affects C. albicans growth with fluconazole | growth inhibition, % (no concentration beside the values) | 300,000 tested, 0.57% active | C. albicans CaCi-2 (fluconazole-resistant clinical isolate) + fluconazole, Alamar Blue growth, 48 h;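 active = growth inhibition above about 58% in most replicates, limit read from the data, passing the limit was not always enough; inconclusive = exactly half the replicates above a set limit; inactive = most replicates below a set limit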;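 also: all wells also contain fluconazole at 8 µg/ml as a sub-toxic cotreatment; 0% = median of DMSO wells and 100% = median of geldanamycin control wells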
CSC inhib: cancer stem cell inhibition. cancer stem cell-like cells viability, luminescence. inhibition, % at 7.5 µM. 300,000 tested, 1.1% active; in the data active = inhibition above about 75%; inconclusive = no clear call, values can overlap the other calls; tested in HMLE shEcad cells
SKKanGAS inh: SKKanGAS growth inhibition | S. pyogenes SKKanGAS, kanamycin growth, BacTiter-Glo, 6 h | inhibition, % at 7.5 µM | 300,000 tested, 1.3% active | AID 1662;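 active = mean replicate score, as percent of positive control median, at least 50; inconclusive = mean below 50 but one replicate at or above 50; inactive = mean and every replicate below 50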;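 also: strain carries kanamycin resistance gene driven by streptokinase promoter and grows in 40 µg/ml kanamycin; loss of luminescence reflects streptokinase promoter inhibition or plain growth inhibition; 0% = median of DMSO wells and 100% = positive control at its reference dose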
MPTP block: inhibitors of mitochondrial permeability transition pore. 360,000 tested, 1.4% active. inhibition, % at 10 µM. isolated mouse mitochondria, Ca2+ swelling absorbance, 30 min. AID 602449;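 active = inhibition of 50% or more, scaled per plate between neutral and stimulator controls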;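 also: 0% = DMSO wells given calcium and 100% = 1 mM EGTA wells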
Beta cell apopt: blocks beta cell apoptosis | protection from apoptosis, % (test concentration not listed) | AID 435005 | 300,000 tested, 0.8% active | INS-1E cytokine-induced death, ATP luminescence, 48 h; percent of positive-control rescue, neutral wells zero;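 active = Every replicate reaches about 75%, or at least half do and their mean reaches it too, limit read from the data; inconclusive = At least half of replicates reach the limit but their mean does not; inactive = Under half of replicates reach the limit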;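 also: 0% = cytokine-treated negative control wells and 100% = positive control rescue; higher means more ATP so stronger rescue from cytokine killing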
Mdm2-MdmX inh: inhibitors of human Mdm2/MdmX interaction; SaOS-2 split-luciferase Mdm2/MdmX complementation, luminescence; inhibition, % at 8 µM; 330,000 tested, 3% active;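 active = inhibition of at least 50% at 8 µM in the primary screen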
Target sequence (O15151 whole entry, looked up): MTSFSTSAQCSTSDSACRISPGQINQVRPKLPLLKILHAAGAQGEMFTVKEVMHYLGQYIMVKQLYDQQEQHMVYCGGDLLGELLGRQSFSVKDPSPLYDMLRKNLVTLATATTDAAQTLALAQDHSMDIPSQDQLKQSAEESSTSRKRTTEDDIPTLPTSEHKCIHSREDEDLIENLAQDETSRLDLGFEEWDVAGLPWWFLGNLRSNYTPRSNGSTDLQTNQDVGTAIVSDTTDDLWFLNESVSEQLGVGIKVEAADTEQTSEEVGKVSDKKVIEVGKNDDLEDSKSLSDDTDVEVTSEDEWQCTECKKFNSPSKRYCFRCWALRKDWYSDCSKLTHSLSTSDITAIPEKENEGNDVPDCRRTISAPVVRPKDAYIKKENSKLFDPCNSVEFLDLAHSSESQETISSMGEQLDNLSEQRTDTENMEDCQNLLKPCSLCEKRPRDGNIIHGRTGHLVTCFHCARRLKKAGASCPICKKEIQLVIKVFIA
Target sequence (Q00987 whole entry, looked up): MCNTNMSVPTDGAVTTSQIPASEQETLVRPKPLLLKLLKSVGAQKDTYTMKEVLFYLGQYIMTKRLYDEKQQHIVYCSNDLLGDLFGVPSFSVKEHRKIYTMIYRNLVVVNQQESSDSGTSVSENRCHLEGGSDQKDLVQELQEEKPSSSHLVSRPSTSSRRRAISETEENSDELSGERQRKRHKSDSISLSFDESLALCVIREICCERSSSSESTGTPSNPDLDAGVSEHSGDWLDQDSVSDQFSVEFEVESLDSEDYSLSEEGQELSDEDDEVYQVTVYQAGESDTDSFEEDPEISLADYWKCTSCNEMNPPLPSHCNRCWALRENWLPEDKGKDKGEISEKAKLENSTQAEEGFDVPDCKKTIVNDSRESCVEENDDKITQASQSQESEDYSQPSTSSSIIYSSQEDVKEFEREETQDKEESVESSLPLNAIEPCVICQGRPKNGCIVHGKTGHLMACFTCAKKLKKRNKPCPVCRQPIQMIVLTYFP
Rh123 counter: mitochondrial membrane potential, counter-screen; isolated mitochondria, Rhodamine 123 fluorescence; shares compounds with MPTP block; inhibition, % at 10 µM; AID 624504; 5,000 tested, 78% active; in the data active = inhibition above about 22%;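 also: 0% = DMSO vehicle and 100% = positive control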
MPTP abs DR: dose response confirmation of mitochondrial permeability transition pore inhibitors | shares compounds with MPTP block | isolated mitochondria swelling, absorbance | IC50, µM | 780 tested, 58% active | AID 651561; in the data active = IC50 below about 20 µM
MPTP counter DR: MPTP inhibitor counter-screen activity, dose response; shares compounds with MPTP block; isolated mitochondria counterscreen, fluorescence read-out; IC50, µM; 780 tested, 49% active; in the data active = IC50 below about 80 µM
Active calls of the source: *; i = inactive; ? = inconclusive; / = no result shown.

SMILES	Calb FLC	CSC inhib	SKKanGAS inh	MPTP block	Beta cell apopt	Mdm2-MdmX inh	Rh123 counter	others
O=S(=O)(NCC1CCN(S(=O)(=O)c2ccccc2)CC1)c1ccccc1	-5.2	2.4	5.0	0.6	-6.8	9.8	/
Cc1cccc(OCC(=O)Nc2nc3ccc([N+](=O)[O-])cc3s2)c1C	-15.7	9.7	4.7	68.9*	-2.2	0.3	83.0*
Cc1ccc2[nH]cc(CCNC(=O)Nc3ccccc3)c2c1	-9.2	/	-11.8	0.1	-1.9	-35.1	/
CC(C)c1nnc(NC(=O)c2cccc(NC(=O)C(F)(F)F)c2)s1	-11.0	0.3	4.1	-1.0	-2.1	-48.8	/
O=C(Nc1nc2c(F)cccc2s1)c1ccco1	3.5	-4.0	-1.0	0.1	7.1	-113.4	/
COc1ccc(CN(C)Cc2nc(Cc3cccc(F)c3)no2)c2cccnc12	32.2	7.2	-10.0	72.9*	61.6	13.8	82.9*
Cc1ccc(-c2[nH]nc(N)c2N=Nc2cccc(Cl)c2C)cc1	/	/	/	18.4	/	/	/
CC(C)(C)c1ccc(OCc2ccc(C(=O)N/N=C3\CC4CC=CC34)cc2)cc1 (configuration not stated)	-15.4	42.3	-9.2	54.7*	-0.1	18.8	1.8	MPTP abs DR=i;MPTP counter DR=25.3*
CC(=O)c1ccc(N2CCN(CC(=O)N(C3CC3)C3CCS(=O)(=O)C3)CC2)c(F)c1 (configuration not stated)	/	/	/	-0.3	-2.1	-0.9	/
COc1ccc([C@H]2C[C@@H](n3cc(C4CC4)nn3)[C@H](O)CN2C(=O)C2CCCCC2)cc1	/	/	/	-1.3	/	/	/
COc1ccc(Nc2ncnc3sc(-c4ccccc4)cc23)cc1	-2.5	36.2	12.6	71.2*	4.0	27.7	61.1*
Cc1ccccc1OCc1nc2ccccc2c(=O)n1/N=C/c1cn[nH]c1-c1ccccc1	2.6	25.3	39.0	0.8	0.0	13.9	/
C[C@@H]1CN([C@H](C)CO)C(=O)CCCn2nncc2CO[C@H]1CN(C)S(=O)(=O)c1cccc(F)c1	/	/	/	0.2	/	/	/
CC(=O)Nc1cccc(NC(=O)CSc2nc(C)c(C)c(C)c2C#N)c1	-1.9	2.7	10.4	3.3	1.2	5.7	/
O=C(NCCSCc1ccco1)Nc1cccc(Cl)c1	-8.2	22.4	-7.5	79.4*	-1.0	-2.9	79.1*
CCN1CCN(c2cc(SC(C)C)nc(-c3ccc(OC)cc3)n2)CC1	-10.7	/	3.7	77.6*	/	/	-15.7	MPTP abs DR=10.4*;MPTP counter DR=62*
Cc1ccc2nc(C(Cl)(Cl)Cl)nc(N/N=C/c3ccc([N+](=O)[O-])cc3)c2c1	/	/	/	94.4*	/	/	9.5	MPTP abs DR=i;MPTP counter DR=11.4*
COCCNC(=O)C(c1ccc(OC)cc1)N(C(=O)Cn1nnc2ccccc21)c1cccnc1 (configuration not stated)	-5.2	-6.1	-3.4	-0.5	6.7	14.8	/
Oc1c(CN2CCOCC2)cc(CN2CCOCC2)c(O)c1O	/	/	/	0.8	/	/	/
CC(Cc1cccs1)NC(=S)Nc1ccc(Cl)cc1 (configuration not stated)	-56.3	10.9	-3.4	83.3*	5.0	1.6	94.9*
CCc1nc(NCCN)c(C#N)c2c1CSC(C)(C)C2	-6.8	-3.7	-6.1	80.4*	/	12.7	-9.7	MPTP abs DR=16.9*;MPTP counter DR=>80
c1ccc(-c2csc3ncnc(NCc4ccccn4)c23)cc1	2.9	-4.7	3.3	62.0*	22.0	39.9	33.4*
Cc1ccc(C(OCC(O)CNC(C)c2ccccc2)c2ccccc2)cc1 (configuration not stated)	-1.1	13.7	7.3	80.4*	11.6	47.6	-1.5	MPTP abs DR=7.07*;MPTP counter DR=23.2*
CCc1cc2c(N=Nc3c(O)[nH]c4ccccc34)ncnc2s1	44.5	/	-8.9	1.3	1.9	1.7	/
O=C(Nc1ccccc1Cl)c1ccc(Cl)cc1Cl	-4.4	-16.3	8.5	-1.7	5.3	1.7	/
SMILES	Calb FLC	CSC inhib	SKKanGAS inh	MPTP block	Beta cell apopt	Mdm2-MdmX inh	Rh123 counter	others
Cc1ccc2c(c1)-c1c(ssc1=S)C(C)(C)N2C(=O)CSc1nncn1C	-4.6	8.7	2.2	-6.6	2.0	4.7	/
CCOc1cc(NC(=S)Nc2ccc(Cl)cc2)c(OCC)cc1NC(C)=O	18.6	0.0	-3.2	73.3*	-1.8	-18.6	99.5*
Cc1ccc2c(c1)nnn2C1CCN(S(=O)(=O)c2ccc(C(=O)N3C(C)CCCC3C)cc2)CC1 (configuration not stated)	11.8	40.7	1.8	98.3*	106.1*	25.9	86.8*
COc1ccc(CCn2c(N3CCN(C)CC3)nc3c2c(=O)[nH]c(=O)n3C)cc1	-11.1	-10.3	9.8	0.3	-3.0	20.7	/
COc1ccc2c(c1)C1C=CCC1C(c1cc3c(cc1Br)OCO3)N2 (configuration not stated)	?	60.1	3.5	1.0	-5.0	47.3	/
CN1/C(=C\C(=O)Nc2cccc(Cl)c2)C(C)(C)c2ccccc21	24.2	43.1	7.0	103.6*	11.3	4.6	81.9*
O=C(NCc1ccco1)c1ccccc1NS(=O)(=O)c1ccc(Cl)s1	61.7	-4.0	4.2	90.5*	-1.8	-1.8	78.9*
CC(C)Nc1nc(NCCOc2ccccc2Cl)c2sc(-c3ccccc3)cc2n1	/	/	/	60.1*	/	/	105.0*
Cc1occc1C(=O)N/N=C/c1ccc(OCc2ccccc2)cc1	1.1	2.6	1.1	-2.2	3.5	-23.7	/
Nc1nc(SCc2ccc([N+](=O)[O-])cc2)nc2nc3c(cc12)CCCC3	4.6	-6.1	13.3	0.8	-0.4	38.8	/
Cc1n[nH]c(C)c1CCCCOc1ccccc1[N+](=O)[O-]	9.3	-2.9	42.9	85.3*	32.6	4.7	74.0*
CC(C)NC(=O)Nc1ccc2c(c1)C(=O)N([C@H](C)CO)C[C@H](C)[C@@H](CN(C)S(=O)(=O)c1ccccc1)O2	/	-13.6	/	0.8	-4.7	20.6	/
Cc1nc2c3ccccc3n(CCN3CCCCC3)c2s1	15.2	-3.3	-2.7	/	7.4	8.5	/
C=CCSC1=N/C(=C\c2cc(OCC)c(OC(C)=O)c([N+](=O)[O-])c2)C(=O)S1	6.1	4.7	-4.2	98.4*	-4.5	32.8	63.2*
Cc1ccc(-c2cc(C(=O)N/N=C/c3c[nH]c4ccccc34)n[nH]2)o1	6.0	30.2	2.5	-0.2	2.3	13.4	/
CCCc1c(C(=O)N/N=C/c2c(OC)ccc3ccccc23)nnn1-c1nonc1N	/	10.3	10.2	1.9	11.3	6.9	/
c1coc(CN(Cc2ccco2)c2ncnc3c2oc2ccccc23)c1	1.5	33.6	?	83.4*	/	39.2	66.6*
O=C(CSc1nc(-c2ccccc2)nn1C(=O)c1ccccc1)Nc1cccc([N+](=O)[O-])c1	7.3	-2.0	0.8	50.5*	/	14.6	47.2*
CC(=O)Nc1ccc(NC(=O)COC(=O)c2c(C)nn(-c3ccccc3)c2C)cc1	51.3	-32.5	-2.6	-1.7	1.6	-7.6	/
Oc1ccc(-c2nccc(-c3ccccn3)n2)cc1	-8.1	-4.1	3.2	-1.2	-8.3	-106.9	/
c1ccc2[nH]c(-c3cnco3)cc2c1	-4.2	-2.0	-7.5	1.0	-1.4	10.1	/

Screening results from PubChem.
